Pol kappa inh-1 = DNA polymerase kappa (human) inhibition | Q9UBT6 | purified Pol kappa, fluorescent DNA synthesis assay, 10 min | Potency, µM (series often up to 107 µM), without a hit: at the top dose activity, negative = inhibition, usual class: inhibitors | 400,000 tested, 0.53% active | AID 588579; further: potency means the concentration at half of the fitted maximal effect; on the % scale 0 is the no-effect control and ±100 the full control effect
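Kinetic fluorescence screen: compound preincubated 15 min RT with 10 nM enzyme; 50 nM substrate (final) initiates; reads at 0/10 min.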
TDP1 inh = blocks human tyrosyl-DNA phosphodiesterase 1. Potency, µM (series often up to 130 µM), inactives show at the highest dose activity change, negative = inhibition, usual class: inhibitors. AID 485290. Q9NUW8. 350,000 tested, 0.28% active. recombinant TDP1, AlphaScreen DNA substrate cleavage; further: potency means the concentration at half of the fitted maximal effect; on the % scale 0 is the no-effect control and ±100 the full control effect; nearly all actives have a fitted effect of over 40% in size
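Recombinant E. coli-expressed Tdp1 (1 nM) preincubated with compound 15 min at RT, then 5'-biotin/3'-phosphotyrosine-FITC DNA substrate (15 nM) added for 5 min. AlphaScreen beads (10 ug/ml) added, 10 min RT; tyrosine-FITC cleavage read as signal loss.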
Pol beta inh = inhibitors of human DNA polymerase beta | P06746 | Pol beta primer extension/strand displacement, fluorescence kinetic | Potency, µM (highest dose often 114 µM), inactives show at the highest dose activity change, negative = inhibition, actives largely listed as inhibitors | 340,000 tested, 1.3% active; further: potency means the concentration at half of the fitted maximal effect; on the % scale 0 is the no-effect control and ±100 the full control effect
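Curves were derived by four-parameter Hill fits of normalized qHTS data. The kinetic fluorescent primer-extension read was taken at 0 and 10 min after 50 nM substrate, following a 15 min room-temperature preincubation of 10 nM enzyme with compounds.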
POLI inh = blocks human DNA polymerase iota activity; Potency, µM (highest dose often 115 µM), inactives show at the top dose activity, negative = inhibition, hits mostly inhibitors; Pol iota fluorescent replication assay, 10 min; AID 588590; 390,000 tested, 1% active; Q9UNA4; further: potency means the concentration at half of the fitted maximal effect
Target sequence (Q9UNA4 whole entry, looked up): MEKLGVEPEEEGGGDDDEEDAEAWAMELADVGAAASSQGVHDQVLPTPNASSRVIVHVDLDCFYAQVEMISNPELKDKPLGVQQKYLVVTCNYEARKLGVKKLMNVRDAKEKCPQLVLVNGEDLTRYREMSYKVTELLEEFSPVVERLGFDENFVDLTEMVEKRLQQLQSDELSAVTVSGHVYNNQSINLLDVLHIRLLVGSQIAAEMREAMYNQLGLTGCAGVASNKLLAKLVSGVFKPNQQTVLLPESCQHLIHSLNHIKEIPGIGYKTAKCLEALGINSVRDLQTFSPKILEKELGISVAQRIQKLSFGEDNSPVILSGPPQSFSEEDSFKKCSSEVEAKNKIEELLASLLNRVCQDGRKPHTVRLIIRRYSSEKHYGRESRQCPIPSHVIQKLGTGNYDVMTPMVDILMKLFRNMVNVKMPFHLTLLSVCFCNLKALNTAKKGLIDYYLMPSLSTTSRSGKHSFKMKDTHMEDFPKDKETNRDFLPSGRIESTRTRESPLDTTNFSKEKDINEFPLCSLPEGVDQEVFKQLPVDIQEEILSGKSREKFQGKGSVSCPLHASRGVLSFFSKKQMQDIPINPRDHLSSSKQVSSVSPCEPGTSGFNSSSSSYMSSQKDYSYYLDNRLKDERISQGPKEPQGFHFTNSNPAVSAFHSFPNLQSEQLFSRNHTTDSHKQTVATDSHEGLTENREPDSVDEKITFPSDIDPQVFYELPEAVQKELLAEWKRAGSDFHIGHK
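Pol iota at 10 nM preincubated 15 min with compounds at room temperature; reaction started with fluorescent substrate, 50 nM final. Fluorescence read kinetically at 0 and 10 min; buffer-only wells as negative control.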
Pol eta inh-1 = DNA polymerase eta (human) inhibition. Potency, µM (doses to about 114 µM), inactives show at the top dose activity change, negative = inhibition, hits mostly inhibitors. AID 588591. Q9Y253. 390,000 tested, 1.2% active. recombinant Pol eta, fluorescent DNA replication assay; further: potency means the concentration at half of the fitted maximal effect; on the % scale 0 is the no-effect control and ±100 the full control effect
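Pol eta (10 nM) was preincubated with compounds for 15 min at room temperature, after which fluorescent replication substrate (50 nM final) was added to start the reaction. Fluorescence was read kinetically at 0 and 10 min.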
GALK confirm = galactokinase (human) inhibition, confirmation; purified GALK, Kinase-Glo ATP depletion luminescence; AID 2015; 150 tested, 70% active; Potency, µM (highest dose often 115 µM), inactives show top-dose activity, negative = inhibition, hits mostly inhibitors; shares compounds with Pol eta inh-1
GALK redox cs = redox cycling activity in phenol red-HRP assay | Potency, µM (doses to about 115 µM), inactives show top-dose activity change, negative = H2O2 signal, hits mostly inhibitors | shares compounds with Pol eta inh-1 | Phenol red-HRP H2O2 redox cycling, absorbance 600 nm | AID 2035 | 150 tested, 40% active
HEK293 viability = counter-screen for GALK inhibitors: HEK293 cell cytotoxicity | shares compounds with Pol eta inh-1 | HEK-293 viability, ATP luminescence (CellTiter-Glo), 24/48 h | Potency, µM (top dose mostly 46.1 µM), for the others: at the highest dose activity change, negative = cytotoxicity, usual class: inhibitors | 170 tested, 10% active; further: potency means the concentration at half of the fitted maximal effect; on the % scale 0 is the no-effect control and ±100 the full control effect
Pol kappa inh-2 = confirmation of human DNA polymerase kappa inhibitors. shares compounds with Pol eta inh-1. purified Pol-kappa, fluorescent strand-displacement substrate. Potency, µM, hits mostly inhibitors. 920 tested, 76% active. AID 720501; further: potency means the concentration at half of the fitted maximal effect
Pol eta inh-2 = Pol eta (human) inhibition, cherry-pick confirmation. Potency, µM, usual class: inhibitors. AID 720502. shares compounds with Pol eta inh-1. Pol eta primer extension, TAMRA/BHQ fluorescence, 10 min. 2,600 tested, 64% active; further: potency means the concentration at half of the fitted maximal effect
Numbers without * were called inactive; ? = inconclusive; . = no result shown; ! = repeats disagree; [ ] = remark or other dose. Most compounds without a hit are left out; they make up all but 2.4% or so of the library. The call rests on the fitted dose curve; in most records, active means well fitted curve in the direction sought with a large enough effect; inconclusive means small, poorly fitted or top-dose-only effect, or another doubt; inactive means no such curve, though single readings can be large; an effect the other way counts as inactive or inconclusive.

SMILES	Pol kappa inh-1	TDP1 inh	Pol beta inh	POLI inh	Pol eta inh-1	Pol eta inh-2	others
COc1ccc(N2Cc3cccc(C(=O)Nc4cc(C)cc(C)c4)c3C2=O)cc1	?	-6%	10µM*	71µM*	79µM*	?	Pol kappa inh-2=42*
O=C(Nc1nnc(SCCC2OCCO2)s1)C1CC(=O)N(c2ccccc2)C1 (centres undefined)	-6%	5%	?	?	?	.
O=C1C=CC(=O)N1CCCCCCCCCCN1C(=O)C=CC1=O	-27%	.	.	?	35µM*	.	Pol kappa inh-2=?
Cc1cccc(Nc2nnc(SCC(=O)c3c(N)n(C4CC4)c(=O)[nH]c3=O)s2)c1	-19%	-8%	.	5%	1%	.
CC1=NN(c2ccccc2)C(=O)/C1=C/c1c(O)n(-c2ccc(F)c(Cl)c2)[nH]c1=O	?	9%	?	-28%	28µM*	.	GALK confirm=30µM*;GALK redox cs=5%;HEK293 viability=12%
CN(CCOc1ccccc1)C(=O)CCc1nc2sc3c(c2c(=O)[nH]1)CCCC3	-35%	-12%	?	25µM*	?	?
COc1cc(C(CC(=O)N2CCCC2)c2c(OC)cc(OC)c3c(-c4ccccc4)cc(=O)oc23)cc(OC)c1OC (centres undefined)	?	-12%	45µM*	?	40µM*	?
COc1cc(OC)c(Nc2nc3ccc(C(=O)c4ccccc4)cc3n3c(C)nnc23)cc1Cl	15%	2%	-2%	28%	-19%	.
O=C(NCc1ccccn1)c1ccc(Cn2c(=S)[nH]c3ccc(Br)cc3c2=O)cc1	-2%	-2%	-25%	180%	-7%	.
CCN(C(=O)Cn1nc(Cc2ccncc2)c2ccccc2c1=O)c1cccc(Cl)c1	1%	4%	20%	22%	-13%	.
COc1ccc(-c2nc3n(n2)C(c2ccccc2F)C(C(=O)Nc2cccnc2)=C(C)N3)cc1OC (centres undefined)	4%	.	0%	21%	-13%	.
CCN(C(=O)CN1CCCCCC1)c1c(N)n(Cc2ccccc2)c(=O)[nH]c1=O	-16%	0%	.	10%	-6%	.
O=C(N/N=C/c1ccc(O)c(Br)c1)c1cc2c(ccc3ccccc32)o1	-15%	0%	0%	1%	6%	.
O=C(CSc1ncnc2sc3c(c12)CCC3)N1CCOCC1	79µM*	-14%	40µM*	22µM*	35µM*	?
COc1ccc([C@]23Cc4cc(C#N)ccc4C(O2)c2c(cc(C)n(-c4ccccc4)c2=O)O3)cc1	.	.	0%[22.9 µM]	.	.	.
O=C(CCC(=O)c1cccs1)NCCc1ccc(F)cc1	-8%	1%	.	15%	1%	.
COCCCn1c(=O)/c(=C\c2ccccc2OC(C)C)s/c1=C(/C#N)C(=O)Nc1ccc(C(=O)O)cc1	-28%	-10%	1%	?	?	43*
CCOc1ccc(-c2c(C(=O)N/N=C(\C)c3cccnc3)nnn2-c2nonc2N)cc1	-9%	-7%	23%	?	-5%	.
CCOC(=O)C1=C(C)N[C@@]2(O)c3ccccc3C(=O)[C@@]12O	-6%	4%	21%	14%	-11%	.
O=C1c2cccc3c([N+](=O)[O-])ccc(c23)C(=O)N1Cc1cccnc1	-10%	9%	16µM*	?	?	?
O=C(COC(=O)CNC(=O)c1ccc([N+](=O)[O-])o1)Nc1ncc(Cl)cc1Cl	-21%	-19%	.	?	?	?
CC1(C)CC(=O)C2=C(C1)c1c(ccc3ccccc13)NC2c1cc([N+](=O)[O-])cc([N+](=O)[O-])c1O (centres undefined)	-36%	5%	45µM*	?	28µM*	?	Pol kappa inh-2=47*
O=S1(=O)N=C(Oc2ccc3ccccc3c2)c2ccccc21	.	2%	.	.	.	.
CCOc1ccc2c(c1)NC(c1cccs1)=NC(c1ccc(F)cc1)=N2	-13%	7%	-3%	-12%	3%	.
COc1ccc2nc(N3CCCC3)c(C#N)cc2c1	-2%	.	0%	29%	-18%	.
SMILES	Pol kappa inh-1	TDP1 inh	Pol beta inh	POLI inh	Pol eta inh-1	Pol eta inh-2	others
Cc1cccc(C)c1NC(=O)Cn1cc(S(=O)(=O)Cc2ccc(F)cc2)c2ccccc21	?	-11%	28µM*	?	?	?	Pol kappa inh-2=?
COc1cc(/C=C2/C(=N)N3C(=NC2=O)SN=C3S(=O)(=O)C(C)C)ccc1OS(=O)(=O)c1ccccc1	.	5%	?	.	.	.	GALK confirm=?;GALK redox cs=3%;HEK293 viability=0%
NC(=O)COC(=O)c1c2c(nc3ccccc13)CCCC2	-2%	5%	26%	94%	-12%	.
Cc1ccc(C)c(N2CCN(C(=O)CCc3nnc4n(C)c(=O)c5ccccc5n34)CC2)c1	9%	0%	25%	39%	-16%	.
O=C(COC(=O)c1ccc([N+](=O)[O-])s1)NNC(=O)c1ccccc1	-19%	1%	.	?	?	.
O=C(/C=C/c1ccc(NC(=O)c2ccccc2-c2ccccc2C(=O)O)cc1)c1ccccc1	-25%	-7%	-25%	?	11µM*	30*
CCCC1(C)C(C#N)(C#N)C1(C#N)C#N	7%[60.1 µM]	.	.	.	.	.
Cc1ccc(S(=O)(=O)c2nc(-c3ccccc3)oc2SCC(=O)NC2CCCCC2)cc1	-4%	3%	-2%	1%	-10%	.
COc1ccc(C2=Nn3c(nnc3-c3ccccc3OC)SC2)cc1OC1CCOC1 (centres undefined)	45µM*	7%	.	24%	-6%	.	Pol kappa inh-2=4.2*
Cc1ccc(NC(=O)CN(C)S(=O)(=O)c2ccc3[nH]c(=O)oc3c2)c(C)c1	-8%	2%	?	-7%	79µM*	27*
Cc1ccc(C2C(C#N)=C(N)Oc3n[nH]c(-c4ccccc4)c32)o1 (centres undefined)	-8%	8%	21%	-13%	?	.
CCOC(=O)C1CCN(C(=O)CCc2nc3sc4c(c3c(=O)[nH]2)CCCC4)CC1	?	.	.	28µM*	22µM*	?
Cc1cc(C)c(C(=O)/C=C/c2ccco2)c(=O)[nH]1	?	16µM*	14µM*	?	56µM*	85*
C[C@@H](C(=O)Nc1nc(-c2ccccn2)cs1)N1C(=O)C2CCCCC2C1=O (some centres undefined)	-15%	-8%	13µM*	7.1µM*	13µM*	?

Source: PubChem
